GALK inhibitor: blocks human galactokinase activity. Potency, µM (highest dose often 57.5 µM), for inactives: at the highest dose activity change, negative = inhibition, usual class: inhibitors. P51570. AID 1868. Purified GALK, Kinase-Glo residual ATP luminescence. 0.007% of 270,000 active; note: potency is the fitted concentration of half-maximal effect
Target sequence (P51570 whole entry, looked up): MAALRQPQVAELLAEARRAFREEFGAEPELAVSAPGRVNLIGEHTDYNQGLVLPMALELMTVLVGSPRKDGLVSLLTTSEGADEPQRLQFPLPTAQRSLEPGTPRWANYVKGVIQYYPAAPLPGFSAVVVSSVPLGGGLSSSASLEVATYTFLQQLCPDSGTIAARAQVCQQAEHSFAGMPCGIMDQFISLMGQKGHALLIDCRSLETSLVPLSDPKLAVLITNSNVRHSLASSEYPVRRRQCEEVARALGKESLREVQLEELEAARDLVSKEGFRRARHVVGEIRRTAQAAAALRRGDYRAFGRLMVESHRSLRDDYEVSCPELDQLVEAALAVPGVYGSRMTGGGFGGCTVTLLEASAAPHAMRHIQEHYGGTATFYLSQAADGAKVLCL
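Quantitative HTS: GALK 5 nM, ATP 35 uM, galactose 100 uM, 1 h room temperature, then luciferase-based ATP detection.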
Gal4-VP16 FLuc: counter-screen for ROR gamma inhibitors: Gal4-VP16 reporter; Drosophila S2 Gal4-VP16 UAS-luciferase, luminescence, 20 h; Potency, µM (doses to about 53.6 µM), inactives show top-dose activity, negative = inhibition, actives largely listed as inhibitors; 3.5% of 310,000 active; AID 2546;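 note: Gal4-VP16 expression switched on by copper sulfate through the metallothionein promoter; potency is the fitted concentration of half-maximal effect; nearly all actives have a fitted effect of over 50% in size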
TrxR1 substrate: substrates of rat thioredoxin reductase 1; O89049; purified TrxR1 substrate turnover, NADPH consumption readout; Potency, µM (top dose mostly 114 µM), for the others: at the top dose activity change, negative = substrate turnover; 0.01% of 390,000 active; note: potency is the fitted concentration of half-maximal effect; nearly all actives have a fitted effect of over 50% in size
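Rat TrxR1, dispensed at 90 nM, was prereduced with 400 uM NADPH (final) for 5 min at ~22 deg C, then incubated with compound 15 min before 400 uM selenite. A first-read NADPH fluorescence drop versus no-compound background flagged substrates.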
TrxR1 inh: rat TrxR1 inhibition; recombinant rTrxR1, NADPH fluorescence consumption, selenite substrate; Potency, µM (series often up to 114 µM), for the others: top-dose activity change, negative = inhibition, usual class: inhibitors; 1% of 390,000 active; note: potency is the fitted concentration of half-maximal effect; nearly all actives have a fitted effect of over 65% in size
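Rat TrxR1 (90 nM in the dispensed reagent) was pre-reduced with 400 uM NADPH for 5 min at room temperature, then incubated with compound for 15 min. After 400 uM selenite was added, NADPH fluorescence (Ex 340/Em 450 nm) was followed for 8 min.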
Coupling enz: coupling enzyme interference in Giardia aldolase counter-screen. coupling enzyme system counterscreen, AmpLite Red fluorescence. activity change, negative = inhibition, % at 58.2 µM, hits read low. 0.67% of 290,000 active; in the data active = activity change below about -30%
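Counterscreen of the coupled detection system alone, without aldolase: glyceraldehyde-3-phosphate coupling enzymes plus AmpLite Red readout. Compounds at 57.5 uM final, 10 min RT preincubation, 20 min RT reaction, fluorescence 525/598 nm.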
RORg inh: blocks mouse ROR gamma transcriptional activity | AID 2551 | Drosophila S2 Gal4-RORgamma UAS-luciferase reporter, 20 h | P51450 | 5.4% of 310,000 active | Potency, µM (top dose mostly 53.6 µM), for inactives: top-dose activity change, negative = inhibition, hits mostly inhibitors; note: potency is the fitted concentration of half-maximal effect; nearly all actives have a fitted effect of over 60% in size
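Read-out: Photinus luciferase luminescence; inhibitors lower reporter signal. Insect Schneider cells with Gal4-ROR gamma fusion under metallothionein promoter, UAS reporter; 700 uM final copper sulfate induction, 20 hr, ambient temperature.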
Numbers without * were called inactive; [ ] = remark or other dose. An excerpt weighted towards active compounds, which were near 5.9% of everything screened. Unless noted, calls come from the whole dose curve; as a rule, active = well fitted curve in the direction sought with a large enough effect; inconclusive = small, poorly fitted or top-dose-only effect, or another doubt; inactive = no such curve, though single readings can be large; an effect the other way counts as inactive or inconclusive. % is set by controls: 0 for no effect and ±100 for the full control effect.

CCCCn1c(-c2csc3ccccc23)n[nH]c1=S was read as GALK inhibitor -2%, Gal4-VP16 FLuc inconclusive, TrxR1 substrate -6%, TrxR1 inh -23%, Coupling enz 0 and RORg inh 7.9µM*.
Cc1cccc(C2Nc3cccc4cccc(c34)N2)c1 was read as GALK inhibitor 1%, Gal4-VP16 FLuc -7%, TrxR1 substrate 3%[57.1 µM], TrxR1 inh inconclusive, Coupling enz -8 and RORg inh -29%.
Screening Cc1cc(C)cc(N(C(=O)c2cc3ccccc3oc2=O)C2C=CS(=O)(=O)C2)c1 (stereo not drawn) returned GALK inhibitor 0%, Gal4-VP16 FLuc -17%, TrxR1 substrate -8%, TrxR1 inh -18%, Coupling enz 2 and RORg inh -8%.
`CCOC(=O)c1cnc(-n2nc(C)cc2C)nc1NCc1ccc2c(c1)OCO2` gave GALK inhibitor -2%, Gal4-VP16 FLuc 3.2µM*, TrxR1 substrate 12%[57.1 µM], TrxR1 inh 12%[57.1 µM], Coupling enz -4 and RORg inh 3.5µM*.
Screening Cc1nnsc1C(=O)NC1CCCc2c1cnn2-c1ccc(C(C)(C)C)cc1 (stereo not drawn) returned GALK inhibitor -1%, Gal4-VP16 FLuc 6.3µM*, TrxR1 substrate 5%, TrxR1 inh 28%, Coupling enz -1 and RORg inh -37%.
For C=CCSc1nnc(NC(=O)C23CC4CC(CC(NC(C)=O)(C4)C2)C3)s1 the results were GALK inhibitor -8%, Gal4-VP16 FLuc 13µM*, TrxR1 substrate 7%, TrxR1 inh 31% and RORg inh 2%.
FC(F)(F)c1cccc(NC(=S)NCc2ccc(Cl)cc2)c1 was read as GALK inhibitor 0%, Gal4-VP16 FLuc inconclusive, TrxR1 substrate 1%[57.1 µM], TrxR1 inh 12%[57.1 µM], Coupling enz 0 and RORg inh 8.9µM*.
O=c1oc2c(CN3CCOCC3)c(O)c(Cl)cc2c2c1CCCC2 was read as GALK inhibitor 1%, Gal4-VP16 FLuc -4%, TrxR1 substrate inactive, TrxR1 inh 106%, Coupling enz -11 and RORg inh 11µM*.
For CCOC(=O)/C=C(\C)Sc1cc(O)c2ccccc2c1O the results were GALK inhibitor inconclusive, Gal4-VP16 FLuc inconclusive, TrxR1 substrate -26%, TrxR1 inh inconclusive, Coupling enz -86* and RORg inh 11µM*.
Screening CCN1C(=O)CC(Sc2ccccc2C(=O)O)C1=O (stereo not drawn) returned GALK inhibitor 0%, Gal4-VP16 FLuc 0%, TrxR1 substrate 7%, TrxR1 inh -4%, Coupling enz 0 and RORg inh inconclusive.
`S=c1[nH]nc(-c2ccc(Cl)cc2)n1-c1ccc(Cl)cc1` gave GALK inhibitor 1%, Gal4-VP16 FLuc 7.1µM*, TrxR1 substrate 6%, TrxR1 inh -25%[57.1 µM], Coupling enz 7 and RORg inh 7.1µM*.
`Cc1nnc(SCC(=O)Nc2nnc(-c3ccccc3)o2)s1` gave TrxR1 substrate -14% and TrxR1 inh -13%.
`COC(=O)C1=NN(C(=O)c2cccc(Br)c2)C(O)(c2ccc(Cl)cc2)C1` (stereo not drawn) gave GALK inhibitor -3%, Gal4-VP16 FLuc -30%, TrxR1 substrate 1%, TrxR1 inh 8%, Coupling enz 0 and RORg inh -29%.
For Cc1ccccc1C(=O)Nc1cccc(C(=O)N/N=C/c2cc(Cl)cc([N+](=O)[O-])c2O)c1 the results were GALK inhibitor 0%, Gal4-VP16 FLuc 2.5µM*, TrxR1 substrate -5%, TrxR1 inh -3%, Coupling enz 7 and RORg inh 1.1µM*.
`Cc1ccc(CNC(=O)c2cc(S(=O)(=O)N3CCCCCC3)cn2C)cc1` gave TrxR1 substrate 1%[57.1 µM] and TrxR1 inh 16%[57.1 µM].
Cc1cc(C)nc(SCC(=O)Nc2ccc(S(=O)(=O)NCCO)cc2)n1 was read as GALK inhibitor 0%, Gal4-VP16 FLuc 10%, TrxR1 substrate 1%, TrxR1 inh 21%, Coupling enz 1 and RORg inh 13%.
CCN(CC)c1ccc(/C=N/NC(=O)c2ccc(O)cc2)cc1 was read as Gal4-VP16 FLuc 2.5µM*, Coupling enz 1 and RORg inh 1.1µM*.
Screening Cc1cccc(-n2c(SCN3C(=O)c4ccccc4C3=O)nc3ccccc3c2=O)c1 returned GALK inhibitor 2%, Gal4-VP16 FLuc -5%, Coupling enz -1 and RORg inh inconclusive.
For CCc1c(C)[nH]c2c1C(=O)[C@H](CN1CCOCC1)CC2 the results were Gal4-VP16 FLuc -1%[17 µM], Coupling enz 0 and RORg inh 1%[2.98 µM].
For Nc1c(-c2ccccc2)nc(Cl)nc1-c1ccccc1 the results were GALK inhibitor -1%, Gal4-VP16 FLuc 2%, TrxR1 substrate 209%[57.1 µM], TrxR1 inh -13%[57.1 µM], Coupling enz 2 and RORg inh 14%.
For Cc1ccc2oc(=O)c3cnn(CC(=O)N(CCC(C)C)Cc4ccco4)c3c2c1 the results were GALK inhibitor 4%, Gal4-VP16 FLuc -1%, TrxR1 substrate 2%[57.1 µM], TrxR1 inh 2%[57.1 µM], Coupling enz 2 and RORg inh -22%.
For Cc1nn(C)c(C)c1CN(C)S(=O)(=O)c1ccc2ccccc2c1 the results were GALK inhibitor -1%, Gal4-VP16 FLuc 5µM*, TrxR1 substrate -4%, TrxR1 inh -5%, Coupling enz 0 and RORg inh inconclusive.
For O=C(COc1nsnc1N1CCOCC1)N/N=C/c1ccccc1O the results were GALK inhibitor 2%, Gal4-VP16 FLuc 3.2µM*, TrxR1 substrate 3%, TrxR1 inh -5%, Coupling enz -2 and RORg inh 0.71µM*.
Screening Clc1cccc(/C(Cc2nc3ccccc3[nH]2)=N\Nc2ccccc2)c1 returned GALK inhibitor -2%, Gal4-VP16 FLuc inconclusive, TrxR1 substrate -3%, TrxR1 inh 3%, Coupling enz 1 and RORg inh 35µM*.
`Cc1ccc(NC(=O)/C(C#N)=C/c2ccc(-c3ccc(Cl)c(C(=O)O)c3)o2)cc1C` gave TrxR1 substrate -3% and TrxR1 inh 16%.
`COc1ccc(/C=C/C(=O)NC(=S)Nc2ccccc2)cc1OC` gave Gal4-VP16 FLuc inconclusive, TrxR1 substrate -4%, TrxR1 inh 6%, Coupling enz 3 and RORg inh 10µM*.
`Cc1ccc(-c2nc3ccccc3s2)cc1NC(=S)NC(=O)/C=C/c1ccco1` gave GALK inhibitor -1%, Gal4-VP16 FLuc 10µM*, TrxR1 substrate 19%[57.1 µM], TrxR1 inh -51%, Coupling enz 2 and RORg inh 4µM*.
Screening O=C1CC2(CCCCC2)CC(=O)N1CCc1ccccc1 returned TrxR1 substrate -5%[2.29 µM] and TrxR1 inh -8%[2.29 µM].
Screening O=C(CSc1nccn1-c1ccc(Cl)cc1)Nc1ccc2c(c1)OCO2 returned GALK inhibitor -2%, Gal4-VP16 FLuc -8%, TrxR1 substrate -8%[57.1 µM], TrxR1 inh 3%[57.1 µM], Coupling enz 6 and RORg inh inconclusive.

Source: PubChem
